Molecules are shown by their SMILES. Values without a mark were called inactive.

In one assay the test system is Plasmodium falciparum NF54-HGL (transmission to Anopheles stephensi). Briefly: percentage of barcode signal found in uninfected mosquitoes (transmission-blocking activity); higher = stronger blocking of transmission to mosquito, active = 80 or more. The conditions noted are these: 10 µM; gametocyte preincubation time 24 h; readout time post-feed 8 days. The procedure: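 The mixture was fed to Anopheles stephensi in 96-well plates as blood meals tagged with DNA-barcoded Asaia bacteria. Eight days later, mosquitoes were classed infected or uninfected by luminescence (mean + 5 SD of unfed controls). Barcodes were quantified by Luminex MagPlex-TAG in the pooled uninfected and infected Asaia cultures, background-corrected, and the score is % of barcode signal in uninfected mosquitoes = 100*Iu/(Iu+Ii).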
`CNc1snc(C)c1C(=O)NCCOc1ccc(OC)cc1`: the “percentage of barcode signal found in uninfected mosquitoes” value (shortened to “percentage of barcode signal found”) was 25.3%.

As to `CN(C)CCNC(=O)N1CCCN(c2ncnc3cc(-c4ccccc4)sc23)CC1`, the “percentage of barcode signal found” value was 34.3%. Turning to `COc1ccc(OC(C)C(=O)Nc2ccc(Cl)cc2C)cc1` (configuration not stated), the “percentage of barcode signal found” value is -0.09%. Turning to `Cc1nnc(NCc2cccc(Cl)c2)c2ccccc12`, the “percentage of barcode signal found” value was 34.2%. With `Oc1c(I)cc(I)c2cccnc12`, the “percentage of barcode signal found” value is -1.81%.

With `Nc1nc(N)c2c3c(sc2n1)CN(Cc1ccccc1)CC3`, the “percentage of barcode signal found” value is 11.7%. As for `CC1CS(=O)(=O)CCN1/N=C/c1ccc([N+](=O)[O-])o1` (configuration not stated), the “percentage of barcode signal found” value is 91.3% (active). `Cc1ccc(NC(=O)CC2COc3ccccc3O2)cc1Cl` (configuration not stated): the “percentage of barcode signal found” value was 38.8%.

For the compound `O=C(Nc1ccnc(-c2cccnc2)n1)c1cc(C(F)(F)F)cc(C(F)(F)F)c1`, the “percentage of barcode signal found” value is 46.9%. `c1ccc(-c2cc(N3CCCCC3)c3ccccc3n2)nc1`: the “percentage of barcode signal found” value was 53.1%. With `O=C(NC1CC1)c1ccc(CSCc2ccccc2Cl)o1`, the “percentage of barcode signal found” value was 36.9%. On to `O=C(NC1CCCCC1)N1CCN(Cc2ccc3c(c2)OCO3)CC1`, for which the “percentage of barcode signal found” value was -0.671%. `CCCn1c(CNc2ccccc2O)nc2ccccc21`: the “percentage of barcode signal found” value is 34.7%.

In the case of `Cc1ccc2c(c1C)NC(=O)C21NN=C(c2ccccc2)S1` (configuration not stated), the “percentage of barcode signal found” value is 77%.

Take `CC[C@@H]([C@H](C)O)n1ncn(-c2ccc(N3CCN(c4ccc(OC[C@@H]5CO[C@@](Cn6cncn6)(c6ccc(F)cc6F)C5)cc4)CC3)cc2)c1=O`: the “percentage of barcode signal found” value is 42.4%. On the same count and under the same terms, with `COc1ccc(Nc2ccccc2NC(=O)c2ccc(O)nc2)cc1` the figure was 7.07%. For the compound `COc1ccc(N(CCc2cccc(C)n2)C(=O)C2CCCCC2)cc1`, the “percentage of barcode signal found” value is 29.5%. In the case of `O=C(Nc1ccc(F)c(-c2nc3cc(-c4ccccc4)cnc3[nH]2)c1)N1CCCC1`, the “percentage of barcode signal found” value was 35.5%.

Still in this assay, the particulars now being: 20 µM; gametocyte preincubation time 24 h; readout time post-feed 8 days.
Consider `CN1CCCN(C(c2ccccc2)c2ccc(Cl)cc2)CC1` (configuration not stated), for which the “percentage of barcode signal found” value is 25.1%. For `COc1cc(-c2cc(-c3ccc(S(C)(=O)=O)cc3)cnc2N)ccc1O`, the “percentage of barcode signal found” value was 48.6%. Regarding `Cc1cc(Cl)ccc1NC(=O)CCc1ccc(S(=O)(=O)NCC(C)C)cc1`, the “percentage of barcode signal found” value was 0.0223%. Take `CC[P](CC)(CC)=[Au][S][C@H]1O[C@@H](COC(C)=O)[C@H](OC(C)=O)[C@@H](OC(C)=O)[C@@H]1OC(C)=O`: the “percentage of barcode signal found” value was 99% (active). For `NCCC(O)C(=O)N[C@@H]1C[C@H](N)[C@@H](OC2O[C@H](CN)[C@@H](O)[C@H](O)[C@H]2O)[C@H](O)C1OC1O[C@H](CO)[C@@H](O)[C@H](N)[C@H]1O` (some centres not stated), the “percentage of barcode signal found” value was 37.6%. `c1cncc(NCc2ccc(-c3cc4ccncc4cc3OC3CCNCC3)s2)c1`: the “percentage of barcode signal found” value is 99.4% (active). As to `CC(C)(C)OC(=O)N1CCN(c2cc(-c3ccc(Oc4ccccc4)cc3)n[nH]2)CC1`, the “percentage of barcode signal found” value is 39.8%.

For the compound `CC(=O)N(CCN(C(=O)c1ccc(F)cc1)c1ccccc1)c1ccccc1`, the “percentage of barcode signal found” value is 1.19%. Turning to `Cn1c(=O)c2c(S(C)(=O)=O)snc2n(C)c1=O`, the “percentage of barcode signal found” value was 21.4%. For `CCn1ncc2c(NC3CCOCC3)c(CNC(=O)c3ccnn3C)c(C)nc21`, the “percentage of barcode signal found” value is 91.2% (active). Consider `FC(F)(F)c1cccc(-c2nc3c(NCc4ccncc4)nccc3[nH]2)c1`, for which the “percentage of barcode signal found” value is 2.48%. `Clc1cccc(CO[C@H]2CCc3ccccc3[C@@H]2n2ccnn2)c1`: the “percentage of barcode signal found” value was -1.12%. On the same count and under the same terms, with `CNCCC(Oc1ccc(C(F)(F)F)cc1)c1ccccc1` (configuration not stated) the figure was 27.5%; with `c1ccc(Oc2ccc(-c3cc(N4CCNCC4)[nH]n3)cc2)cc1`, 27.2%; with `CC(=O)N1CCN(c2ccc(Oc3ccc(Cl)cc3O)cc2)CC1`, 23.4%. The same measure, in the same setting: with `CCN(CC)C(=O)N1CCN(C)CC1` the figure was 4.35%; with `Cc1ccccc1C(=O)N1N=C(Nc2ccccc2)SC1(C)C`, -0.332%; with `O=[N+]([O-])c1cn2c(n1)OC[C@@H](OCc1ccc(OC(F)(F)F)cc1)C2`, 17%. For `CN1CCN(S(=O)(=O)c2ccc(-c3ccc4c(Nc5ccc6nn[nH]c6c5)ccnc4c3)cc2)CC1`, the “percentage of barcode signal found” value is 3.18%.

Values taken from the supplement of paper PMC8726507.
